Results published in ChEMBL document CHEMBL2218924, “A broad activity screen in support of a chemogenomic map for kinase signalling research and drug discovery” (Biochem J, 2013).

Columns and labels:
[1] = target: Protein kinase C delta type (Homo sapiens) (UniProt Q05655); settings: at 10 µM
[2] = target: T1, Protein kinase C epsilon type (Homo sapiens) (UniProt Q02156); settings: at 10 µM
T1 sequence (whole entry): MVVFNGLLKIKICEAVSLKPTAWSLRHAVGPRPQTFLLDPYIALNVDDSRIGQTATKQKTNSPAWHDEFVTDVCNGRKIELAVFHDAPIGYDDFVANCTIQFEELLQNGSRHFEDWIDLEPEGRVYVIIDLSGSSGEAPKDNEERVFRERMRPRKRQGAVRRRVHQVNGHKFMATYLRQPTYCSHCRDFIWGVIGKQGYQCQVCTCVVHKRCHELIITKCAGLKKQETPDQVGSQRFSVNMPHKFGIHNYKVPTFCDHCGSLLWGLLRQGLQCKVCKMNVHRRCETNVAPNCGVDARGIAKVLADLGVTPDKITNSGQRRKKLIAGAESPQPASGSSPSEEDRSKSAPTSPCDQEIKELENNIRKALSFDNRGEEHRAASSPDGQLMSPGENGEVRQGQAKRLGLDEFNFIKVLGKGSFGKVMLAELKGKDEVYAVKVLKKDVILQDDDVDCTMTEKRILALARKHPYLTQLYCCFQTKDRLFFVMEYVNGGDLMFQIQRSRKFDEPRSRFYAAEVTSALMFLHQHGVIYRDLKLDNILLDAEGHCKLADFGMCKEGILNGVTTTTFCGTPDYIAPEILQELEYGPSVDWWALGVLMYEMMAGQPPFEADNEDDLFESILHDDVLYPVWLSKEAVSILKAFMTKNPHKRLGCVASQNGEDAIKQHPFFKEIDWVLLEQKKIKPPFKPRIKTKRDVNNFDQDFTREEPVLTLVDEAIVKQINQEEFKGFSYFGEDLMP

[3] = target: T1, Protein kinase C epsilon type (Homo sapiens); settings: at 1 µM

Chain of Protein kinase C delta type (Homo sapiens) (Q05655 whole entry, looked up): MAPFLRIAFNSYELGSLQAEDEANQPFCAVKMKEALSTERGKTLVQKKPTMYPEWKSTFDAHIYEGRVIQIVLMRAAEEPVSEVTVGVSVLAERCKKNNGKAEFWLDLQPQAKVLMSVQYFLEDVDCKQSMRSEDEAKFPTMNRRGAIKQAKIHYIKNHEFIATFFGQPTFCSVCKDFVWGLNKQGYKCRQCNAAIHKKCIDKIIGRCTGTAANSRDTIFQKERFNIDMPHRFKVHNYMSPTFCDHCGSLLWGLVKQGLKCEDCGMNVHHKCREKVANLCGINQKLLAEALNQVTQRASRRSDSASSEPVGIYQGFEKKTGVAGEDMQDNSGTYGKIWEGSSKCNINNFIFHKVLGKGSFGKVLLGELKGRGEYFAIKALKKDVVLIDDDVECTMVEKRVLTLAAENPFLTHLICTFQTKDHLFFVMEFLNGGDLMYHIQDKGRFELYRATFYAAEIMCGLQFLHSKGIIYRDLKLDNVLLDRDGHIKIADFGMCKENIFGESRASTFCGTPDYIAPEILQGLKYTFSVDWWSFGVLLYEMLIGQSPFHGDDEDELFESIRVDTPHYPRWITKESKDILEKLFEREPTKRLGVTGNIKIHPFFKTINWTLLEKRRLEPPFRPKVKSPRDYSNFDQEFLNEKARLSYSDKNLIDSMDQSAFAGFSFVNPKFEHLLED

| Compound | residual activity [1] [%] | residual activity [2] [%] | residual activity [3] [%] |
| --- | --- | --- | --- |
| COc1ccc2c(c1)/C(=C/c1cnc[nH]1)C(=O)N2 | 61 | 80 | – |
| CCn1cnc2c(Nc3cccc(Cl)c3)nc(N[C@@H]3CCCC[C@@H]3N)nc21 | 59 | 80 | 100 |
| c1cc(-c2cnn3cc(-c4ccc(OCCN5CCCCC5)cc4)cnc23)ccn1 | – | 103 | – |
| C[S+]([O-])c1ccc(-c2nc(-c3ccc(F)cc3)c(-c3ccncc3)[nH]2)cc1 (centres undefined) | 105 | 105 | 125 |
| COc1cc(OC)c(/C=C2\C(=O)Nc3ccccc32)c(OC)c1 | – | 107 | 95 |
| CC(C)[C@H](CO)Nc1nc(Nc2cccc(Cl)c2)c2ncn(C(C)C)c2n1 | – | 92 | – |
| COc1cc2ncnc(Nc3ccc(OCc4ccccc4)cc3)c2cc1OC | 106 | 119 | 104 |
| O=[N+]([O-])/C=C/c1ccc2c(c1)OCO2 | 95 | 81 | 81 |
| COC(=O)[C@@]1(O)C[C@H]2O[C@]1(C)n1c3ccccc3c3c4c(c5c6ccccc6n2c5c31)C(=O)NC4 | 3 | 10 | 51 |
| COc1ccc2c(c[n+](C)c3c4cc5c(cc4ccc23)OCO5)c1OC | – | 78 | 88 |
| O=C1Nc2ccc3ncsc3c2/C1=C/c1c[nH]cn1 | 5 | 9 | 27 |
| CCc1nc(-c2ccc(OC)cc2)[nH]c1-c1ccncc1 | 105 | 109 | 104 |
| CC(C)(C)c1cc(C=C(C#N)C#N)cc(Br)c1O | 97 | – | 108 |
| O=c1[nH]c2ccccc2n1C1CCN(Cc2ccc(-c3nc4cc5[nH]cnc5cc4nc3-c3ccccc3)cc2)CC1 | 111 | 100 | 87 |
